Measured values from PubChem BioAssay (Tox21).
Records with an inconclusive call do not appear. Active and inactive are the calls of the source. Calls follow the shape of the dose curve; as a rule, active = well fitted curve in the direction sought with a large enough effect in the repeat runs; inconclusive = weak or mixed curves; inactive = no such curve, though single readings can be large; an effect the other way counts as inactive or inconclusive.

Columns and labels:
[1] = qHTS RealTime-Glo MT Cell Viability Assay in HEK293 cells - 32 hour (AID 1224868); also: top concentration of the series differs between compounds; nearly all actives have a fitted effect of over 50% in size
Outline: (§1)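 HEK293 cells seeded with NanoLuc/prosubstrate reagent, rested 5 h at 37 C, then dosed and kept at 37 C up to 40 h. Nonlytic real-time luminescence from viable cells read at 0, 8, 16, 24, 32 and 40 h.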

[2] = A CellTox Green Cytotoxicity Assay to monitor cytotoxicity in HEK293 cells - 0 hour (AID 1224869); also: nearly all actives have a fitted effect of over 50% in size
Outline: (§2)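 Fluorescence intensity, read at 0, 8, 16, 24, 32 and 40 h of compound treatment, reflected dye binding to DNA of dead HEK293 cells; compounds (23 nL, DMSO) were added 5 h after plating cells with reagent.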

[3] = qHTS RealTime-Glo MT Cell Viability Assay in HepG2 cells - 40 hour (AID 1224870); also: nearly all actives have a fitted effect of over 50% in size
Outline: (§3)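 HepG2 cells mixed with RealTime-Glo MT reagents (NanoLuc plus cell-permeant prosubstrate) were seeded at 600 cells/well, incubated 5 h at 37 C/5% CO2, then pinned with compounds in DMSO; nonlytic luminescence tracked viability during 40 h treatment.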

[4] = A CellTox Green Cytotoxicity Assay to monitor cytotoxicity in HEK293 cells - 40 hour (AID 1224871); also: nearly all actives have a fitted effect of over 45% in size
Outline: as §2

[5] = qHTS RealTime-Glo MT Cell Viability Assay in HepG2 cells - 8 hour (AID 1224873); also: nearly all actives have a fitted effect of over 55% in size
Outline: as §3

[6] = qHTS RealTime-Glo MT Cell Viability Assay in HEK293 cells - 40 hour (AID 1224874); details: RealTime-Glo luminescence, stronger effect = lower value; also: nearly all actives have a fitted effect of over 50% in size
Outline: (§4)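 Viable HEK293 cells reduce a cell-permeant prosubstrate; the product diffuses out and is consumed by NanoLuc in the medium to give light. Compounds went in after a 5 h incubation and plates were read over the treatment course.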

[7] = A CellTox Green Cytotoxicity Assay to monitor cytotoxicity in HEK293 cells - 24 hour (AID 1224875); also: series mostly up to about 77 µM; nearly all actives have a fitted effect of over 45% in size
Outline: as §2

[8] = A CellTox Green Cytotoxicity Assay to monitor cytotoxicity in HepG2 cells - 16 hour (AID 1224876); also: nearly all actives have a fitted effect of over 45% in size
Outline: (§5)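 Using 1536-well format, dye-containing HepG2 suspension was seeded, allowed 5 h at 37 C/5% CO2, dosed by pintool with compounds, positive and negative controls, and imaged for fluorescence across 40 h.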

[9] = qHTS RealTime-Glo MT Cell Viability Assay in HepG2 cells - 32 hour (AID 1224877); also: nearly all actives have a fitted effect of over 55% in size
Outline: (§6)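 HepG2 cells (600/well) were dispensed with RealTime-Glo reagents, incubated 5 h at 37 °C, then treated with compounds in DMSO for up to 40 h. Nonlytic NanoLuc luminescence reflecting viable cells was read at each stated time point.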

[10] = A CellTox Green Cytotoxicity Assay to monitor cytotoxicity in HepG2 cells - 24 hour (AID 1224878); also: nearly all actives have a fitted effect of over 45% in size
Outline: as §5

[11] = A CellTox Green Cytotoxicity Assay to monitor cytotoxicity in HepG2 cells - 40 hour (AID 1224879); also: nearly all actives have a fitted effect of over 40% in size
Outline: as §5

[12] = qHTS RealTime-Glo MT Cell Viability Assay in HEK293 cells - 0 hour (AID 1224880)
Outline: as §4

[13] = A CellTox Green Cytotoxicity Assay to monitor cytotoxicity in HEK293 cells - 32 hour (AID 1224881); also: nearly all actives have a fitted effect of over 40% in size
Outline: as §2

[14] = A CellTox Green Cytotoxicity Assay to monitor cytotoxicity in HepG2 cells - 32 hour (AID 1224883); also: nearly all actives have a fitted effect of over 50% in size
Outline: as §5

[15] = A CellTox Green Cytotoxicity Assay to monitor cytotoxicity in HEK293 cells - 8 hour (AID 1224884); also: nearly all actives have a fitted effect of over 35% in size
Outline: as §2

[16] = qHTS RealTime-Glo MT Cell Viability Assay in HepG2 cells - 16 hour (AID 1224885); also: nearly all actives have a fitted effect of over 50% in size
Outline: as §6

[17] = qHTS RealTime-Glo MT Cell Viability Assay in HEK293 cells - 24 hour (AID 1224886)
Outline: as §1

[18] = qHTS RealTime-Glo MT Cell Viability Assay in HEK293 cells - 8 hour (AID 1224887)
Outline: as §4

[19] = A CellTox Green Cytotoxicity Assay to monitor cytotoxicity in HepG2 cells - 0 hour (AID 1224882); also: nearly all actives have a fitted effect of over 35% in size
Outline: as §5

[20] = qHTS RealTime-Glo MT Cell Viability Assay in HEK293 cells - 16 hour (AID 1224872)
Outline: as §1
% is scaled to controls: 0 for no effect and ±100 for the full control effect.

N#Cc1cc(NC(=O)C(=O)O)c(Cl)c(NC(=O)C(=O)O)c1
inactive: outcome [1] | outcome [2] | outcome [3] | Potency [4] | outcome [5] | max response [6] -0.333% | Potency [7] | Potency [8] | outcome [9] | Potency [10] | Potency [11] | Potency [12] | Potency [13] | Potency [14] | Potency [15] | outcome [16] | outcome [17] | outcome [18]

CCOc1ccccc1OCCN[C@H](C)Cc1ccc(OC)c(S(N)(=O)=O)c1
inactive: outcome [1] | outcome [2] | outcome [3] | Potency [4] | outcome [5] | max response [6] -2.4% | Potency [7] | Potency [8] | outcome [9] | Potency [10] | Potency [12] | Potency [14] | Potency [15] | outcome [16] | outcome [17] | outcome [18]

CC(C)(O)c1ccc(C(C)(C)O)cc1
inactive: outcome [1] | outcome [2] | outcome [3] | Potency [4] | outcome [5] | Potency [7] | Potency [8] | outcome [9] | Potency [10] | Potency [11] | Potency [12] | Potency [13] | Potency [14] | Potency [15] | outcome [16] | outcome [18]

CNCCc1ccccn1
inactive: outcome [1] | outcome [2] | outcome [3] | Potency [4] | outcome [5] | max response [6] -0.337% | Potency [7] | Potency [8] | outcome [9] | Potency [10] | Potency [11] | Potency [12] | Potency [13] | Potency [19] | Potency [14] | Potency [15] | outcome [16] | outcome [17] | outcome [18]

CC/C=C/CCCCCCCCCCOC(C)=O
inactive: outcome [1] | outcome [2] | outcome [3] | outcome [20] | outcome [5] | Potency [7] | Potency [8] | outcome [9] | Potency [10] | Potency [11] | Potency [12] | Potency [13] | Potency [19] | Potency [14] | Potency [15] | outcome [16] | outcome [17] | outcome [18]

NC(=O)CC[C@@H](N)C(=O)O
inactive: outcome [1] | outcome [2] | outcome [3] | outcome [20] | max response [6] 8.04% | Potency [7] | outcome [9] | Potency [10] | Potency [12] | Potency [13] | Potency [19] | Potency [14] | Potency [15] | outcome [16] | outcome [17] | outcome [18]

CCCC(=O)C(CC)Sc1ccoc1C (configuration not stated)
inactive: outcome [1] | outcome [2] | outcome [3] | outcome [20] | max response [6] -5.27% | Potency [7] | Potency [8] | outcome [9] | Potency [12] | Potency [15] | outcome [17] | outcome [18]

CCCc1ccc(O)c(OC)c1
inactive: outcome [1] | outcome [2] | Potency [4] | outcome [20] | outcome [5] | max response [6] 6.36% | Potency [7] | Potency [8] | outcome [9] | Potency [10] | Potency [11] | Potency [12] | Potency [13] | Potency [19] | Potency [15] | outcome [16] | outcome [17] | outcome [18]

C=CC(=O)OCC[N+](C)(C)C
inactive: outcome [1] | outcome [2] | Potency [4] | outcome [20] | outcome [5] | max response [6] 10.3% | Potency [7] | Potency [8] | outcome [9] | Potency [10] | Potency [11] | Potency [12] | Potency [13] | Potency [14] | Potency [15] | outcome [16] | outcome [18]

C=C(C)C(=O)OCCCC
inactive: outcome [1] | outcome [2] | outcome [3] | outcome [20] | outcome [5] | max response [6] 11.4% | Potency [7] | Potency [8] | outcome [9] | Potency [10] | Potency [11] | Potency [12] | Potency [13] | Potency [19] | Potency [15] | outcome [16] | outcome [17] | outcome [18]

CC(C)C[P+](C)(CC(C)C)CC(C)C
inactive: outcome [1] | outcome [2] | outcome [3] | outcome [5] | max response [6] -17.7% | Potency [8] | outcome [9] | Potency [10] | Potency [11] | Potency [12] | Potency [19] | Potency [14] | Potency [15] | outcome [16] | outcome [17] | outcome [18]

Cc1cc(N)no1
inactive: outcome [1] | outcome [2] | outcome [3] | outcome [20] | max response [6] 13.5% | Potency [7] | Potency [8] | outcome [9] | Potency [10] | Potency [11] | Potency [12] | Potency [13] | Potency [19] | Potency [14] | Potency [15] | outcome [16] | outcome [17] | outcome [18]

Cc1ccc(OC(=O)CC(C)C)cc1
inactive: outcome [1] | outcome [2] | outcome [3] | outcome [20] | max response [6] 3.9% | Potency [7] | Potency [8] | outcome [9] | Potency [10] | Potency [11] | Potency [12] | Potency [13] | Potency [15] | outcome [16] | outcome [17] | outcome [18]

NNC(=O)CCCCC(=O)NN
inactive: outcome [1] | outcome [2] | outcome [3] | outcome [20] | outcome [5] | Potency [7] | outcome [9] | Potency [10] | Potency [12] | Potency [13] | Potency [19] | Potency [15] | outcome [16] | outcome [17] | outcome [18]

CCCCS
inactive: outcome [1] | outcome [2] | outcome [3] | outcome [20] | max response [6] 0.118% | Potency [8] | outcome [9] | Potency [10] | Potency [12] | Potency [19] | Potency [15] | outcome [16] | outcome [17] | outcome [18]
